Rv3671c inh – Rv3671c serine protease inhibitors, primary screen, biochemical, fluorescence polarization, M. tuberculosis H37Rv | P9WHR9 | inhibition, % at 5.96 µM | actives 0.048% (n = 320,000); in the data active = inhibition above about 38%;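 note: extracellular domain of Rv3671c used as enzyme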
Target sequence (P9WHR9 whole entry, looked up, the tested form may be a part): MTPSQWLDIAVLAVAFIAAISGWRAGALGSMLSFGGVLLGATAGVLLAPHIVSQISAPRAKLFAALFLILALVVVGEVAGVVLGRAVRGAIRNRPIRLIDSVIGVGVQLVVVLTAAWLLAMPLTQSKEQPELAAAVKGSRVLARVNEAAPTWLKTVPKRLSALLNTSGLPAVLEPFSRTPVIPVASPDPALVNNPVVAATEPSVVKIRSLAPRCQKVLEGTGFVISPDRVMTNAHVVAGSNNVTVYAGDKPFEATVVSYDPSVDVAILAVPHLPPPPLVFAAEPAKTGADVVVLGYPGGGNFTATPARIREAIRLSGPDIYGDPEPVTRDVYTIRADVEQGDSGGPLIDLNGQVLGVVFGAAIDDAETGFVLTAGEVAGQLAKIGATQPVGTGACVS
GDH-TPI counter – GDH-TPI coupling enzyme inhibitors, primary screen, artefact control for M. tuberculosis FBA inhibitor project, biochemical, absorbance, full deck | GDH-TPI coupled enzyme counterscreen, NADH absorbance | inhibition, % at 4.8 µM | actives 1.2% (n = 360,000) | AID 588335, 2011; in the data active = inhibition above about 30%
Mtb bLac sens – beta-lactam sensitization of Mtb H37Rv, H37Rv | actives 0.27% (n = 330,000) | inhibition, % at 25 µM | AID 434955, 2010 | M. tuberculosis H37Rv growth with meropenem, percent inhibition; call rule not given here;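 note: growth measured after seven days incubation then overnight dye step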
RecA splice inh – Mtb RecA intein splicing inhibitors, primary screen, biochemical, fluorescence, HTS. Protein RecA (Mycobacterium tuberculosis (strain ATCC 25618 / H37Rv)), P9WHJ3. cell-free RecA intein splicing. inhibition, % (no concentration beside the values). actives 0.75% (n = 290,000). AID 2221, 2009; in the data active = inhibition above about 30%
Mtb FBA inh – Mtb FBA enzyme inhibitors, primary screen, biochemical, fluorescence, strain H37Rv | Fructose-bisphosphate aldolase (Mycobacterium tuberculosis (strain ATCC 25618 / H37Rv)), … | purified M. tuberculosis FBA, fluorescence read-out | inhibition, % at 1 µM | actives 2.3% (n = 360,000); in the data active = inhibition above about 27%
Mtb UGM inh – M. tuberculosis UGM enzyme inhibitors, primary screen, biochemical, fluorescence polarization, single point; UDP-galactopyranose mutase (Mycobacterium tuberculosis (strain ATCC 25618 / H37Rv)), …; purified UGM, fluorescence polarization probe displacement; inhibition, % at 10 µM; actives 0.06% (n = 320,000); in the data active = inhibition above about 10%, passing the limit was not always enough
Hits are given with their value. Rows were chosen to be rich in hits. Some 4% of all compounds tested hit in one or more screens of this group.

Screening O=C(C[C@@H]1C/C=C\CC[C@H](Cc2ccc(F)cc2)C(=O)OC[C@@H]2CCCN2C1=O)N[C@H](CO)Cc1ccccc1 returned Rv3671c inh inactive, GDH-TPI counter inactive, Mtb bLac sens inactive, Mtb FBA inh inactive and Mtb UGM inh inactive.
COc1ccc2cc3cc(C(=O)N4CCN(c5ccccn5)CC4)oc3nc2c1 was read as Rv3671c inh inactive, GDH-TPI counter 41.7, Mtb bLac sens inactive, RecA splice inh inactive, Mtb FBA inh inactive and Mtb UGM inh inactive.
Screening COc1ccc(-n2c(=O)c3ccccc3c3ccccc3c2=O)cc1 returned Rv3671c inh inactive, GDH-TPI counter inactive, Mtb bLac sens inactive, RecA splice inh 31.0, Mtb FBA inh inactive and Mtb UGM inh inactive.
For N#Cc1nc(-c2ccc(OCc3ccc(Cl)cc3)cc2)oc1N1CCOCC1 the results were Rv3671c inh inactive, GDH-TPI counter inactive, Mtb bLac sens inactive, RecA splice inh inactive, Mtb FBA inh inactive and Mtb UGM inh inactive.
CC1CCCCC1NC(=O)NC(=O)COC(=O)c1cncc(Br)c1 (stereo unspecified) was read as Rv3671c inh inactive, GDH-TPI counter inactive, Mtb bLac sens inactive and Mtb FBA inh inactive.
O=C(N/N=C/c1cccc(O)c1)NC1CCCCC1 was read as Rv3671c inh inactive, GDH-TPI counter inactive, Mtb bLac sens inactive, RecA splice inh inactive, Mtb FBA inh inactive and Mtb UGM inh inactive.
Fc1ccc(-c2ccc(/C=N/n3cnnc3)o2)cc1 was read as Rv3671c inh inactive, GDH-TPI counter 40.6, Mtb bLac sens inactive, RecA splice inh inactive, Mtb FBA inh inactive and Mtb UGM inh inactive.
Screening CCCC(=O)Nc1ccc2c(c1)nc(CCN1CCCCC1)n2C returned Rv3671c inh inactive, GDH-TPI counter inactive, Mtb bLac sens inactive, RecA splice inh inactive, Mtb FBA inh inactive and Mtb UGM inh inactive.
For CC(C)CNc1oc(-c2ccc(F)cc2)nc1C#N the results were Rv3671c inh inactive, GDH-TPI counter inactive, Mtb bLac sens inconclusive, RecA splice inh inactive, Mtb FBA inh 128 and Mtb UGM inh inactive.
CCCc1cc(NCCCO)n2c(nc3ccccc32)c1C#N was read as Rv3671c inh inactive, GDH-TPI counter inactive, Mtb bLac sens inactive, RecA splice inh inactive, Mtb FBA inh active and Mtb UGM inh inactive.
COc1cc(CNC(=O)c2cc(-c3cc(OC)ccc3Cl)n[nH]2)cc(OC)c1 was read as GDH-TPI counter inactive and Mtb FBA inh inactive.
COc1cc(/C=C(\C#N)c2nc3ccccc3s2)cc([N+](=O)[O-])c1O was read as GDH-TPI counter inactive and Mtb FBA inh inactive.
For COc1cccc(C(O)c2nc(-c3ccc(N(C)C)cc3)cs2)c1 (stereo unspecified) the results were GDH-TPI counter inactive and Mtb FBA inh inactive.
For Cc1c(OC(=O)CNC(=O)OC(C)(C)C)ccc2c3c(c(=O)oc12)CCC3 the results were Rv3671c inh inactive, GDH-TPI counter inactive, Mtb bLac sens inactive, RecA splice inh inactive, Mtb FBA inh 122.0 and Mtb UGM inh inactive.
For CC(=O)c1cccc(NC(=O)C(C)N(C)CC(=O)Nc2ccc(Cl)cc2)c1 (stereo unspecified) the results were Rv3671c inh inactive, GDH-TPI counter inactive, Mtb bLac sens inactive, RecA splice inh inactive, Mtb FBA inh inactive and Mtb UGM inh inactive.
`CC(=O)Nc1c(-c2ccc(F)cc2)nc2ccccn12` gave Rv3671c inh inactive, GDH-TPI counter inactive, Mtb bLac sens inactive, RecA splice inh inactive, Mtb FBA inh inactive and Mtb UGM inh inactive.
Cc1ccc2cc3cc(C(=O)NC4CC4)oc3nc2c1 was read as Rv3671c inh inactive, GDH-TPI counter 48.7, Mtb bLac sens inactive, RecA splice inh inactive, Mtb FBA inh inactive and Mtb UGM inh inactive.
Screening Cc1ccc(S(=O)(=O)Nc2cc3c(cc2N2CCOCC2)n(C)c(=O)c(=O)n3C)cc1 returned Rv3671c inh inactive, GDH-TPI counter 32, Mtb bLac sens inconclusive, RecA splice inh inactive, Mtb FBA inh inactive and Mtb UGM inh inactive.

Screens as filed in PubChem.
